For experiment [1], the target named is D(1A) dopamine receptor (Homo sapiens) (UniProt P21728). The experiment can be described thus: HTS Assay for Allosteric Agonists of the Human D1 Dopamine Receptor: Primary Screen for Potentiators (AID 488982). Also: 0% is about no effect. Particulars: HEK293 T-REx D1 inducible cells, calcium flux, kinetic fluorescence; series mostly up to 8.37 µM. The procedure, abridged:
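Tetracycline-induced HEK293 T-REx cells force-coupled to calcium signalling were incubated overnight at 30 C and dye-loaded at room temperature. Calcium flux over 180 s after compound addition flagged agonists; a further 180 s read after EC20 dopamine flagged potentiators.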
(Calcium assays in cells follow changes in intracellular calcium, usually with a dye or a luminescent sensor.)

For experiment [2] the target is unchanged. The experiment can be described thus: HTS Assay for Allosteric Agonists of the Human D1 Dopamine Receptor: Primary Screen for Antagonists (AID 488983).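 Also: calcium flux response to an EC80 dopamine challenge measured with no-wash dye; nearly all actives have a fitted effect of over 65% in size.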 Also: potency is read from the fitted curve at half-maximal effect. Particulars: D1 receptor cell assay, antagonist mode, qHTS titration; series mostly up to 41.8 µM. Put shortly:
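Calcium-flux read-out in inducible HEK293 T-REx cells expressing D1, dye-loaded 30–90 min at room temperature. Kinetic reads: 180 s after compound (agonist phase), then 180 s after an EC80 dopamine challenge.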
(qHTS replaces the single test concentration by a dilution series.)

The target of experiment [3] is ATP-dependent 6-phosphofructokinase (Trypanosoma brucei brucei) (UniProt O15648). The experiment is described as follows: qHTS Assay to Find Inhibitors of T. brucei phosphofructokinase: hit validation (AID 492961). Also: potency is read from the fitted curve at half-maximal effect. Particulars: T. brucei PFK, ADP-Glo luminescence; series mostly up to 51.4 µM. Put shortly: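 Reaction: 0.1 M triethanolamine pH 8.0, 5 mM MgCl2, F6P 0.5 mM, ATP 0.1 mM, PFK 1.25 nM, 45 min RT. Read-out: ADP-Glo luminescence. Analysis: concentration-response fits, classed by r2 and efficacy.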

Experiment [4] is described as follows: Validation screen for small molecules that induce genotoxicity in human embryonic kidney (HEK293T) cells expressing luciferase-tagged ELG1 (AID 493106). Also: 0% is about no effect. Particulars: luminescence; series mostly up to 46.1 µM. Put shortly:
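ELG1-luciferase reporter readout (ONE-Glo, 30 min, room temperature) after 16 hr compound treatment at 37 °C of HEK293T cells at 2,000 per well. Rising luminescence flags genotoxic stress.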

Experiment [5] deals with ATPase family AAA domain-containing protein 5 (Homo sapiens) (UniProt Q96QE3). The experiment can be described thus: Validation screen for small molecules that inhibit ELG1-dependent DNA repair in human embryonic kidney (HEK293T) cells expressing luciferase-tagged ELG1 (AID 493107). Also: nearly all actives have a fitted effect of over 70% in size. Also: potency is read from the fitted curve at half-maximal effect. Particulars: HEK293T ELG1-luciferase level, luminescence, 5-fluorouridine co-treatment, 16 h; series mostly up to 46.1 µM. Put shortly:
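Luciferase read-out, ONE-Glo, 30 min at room temperature, follows 16 h co-exposure at 37 C of compound and the DNA-damaging agent 5-fluorouridine. Cells: HEK293T with ELG1-luciferase fusion, 2,000 per well, DMSO as vehicle.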

The target in experiment [6] is Thyrotropin-releasing hormone receptor (Homo sapiens) (UniProt P34981). The experiment can be described thus: qHTS for Small Molecule Agonists and Allosteric Enhancers of Human TRH Receptor: Validation Screen for Agonists (AID 493127;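 active = calcium activation more than 3 SD above the typical response in the agonist read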;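 also: intracellular calcium rise by fluo-8 fluorescence before TRH EC20 addition; 0% is about no effect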). Particulars: TRH receptor agonist cell assay; at 2 µM; stronger effect = higher value. The procedure, abridged:
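Compound-evoked intracellular calcium release in fluo-8-loaded TRHR cells, read kinetically on FDSS (Ex 480/Em 530, 1 s/cycle) after 23 nL pintool transfer. Agonist phase preceded 10 nM TRH EC20 addition.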

The nature of experiment [7]: Nrf2 qHTS screen for inhibitors: Validation (AID 493153; active = well fitted inhibition curve with a large enough effect in the main read-out, with a control signal flat, not every such curve was filed as active). The following applies: A549 ARE-Fluc reporter, 18-24 h; Potency: luciferase luminescence; viability change: measured here: cytotoxicity max response; luciferase luminescence, at 46.1 µM (top of the series). Put shortly:
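Concentration-response on A549 ARE_Fluc reporter cells exposed 18-24 h at 37 C, 5% CO2. Cytotoxicity read first by CellTiter-Fluor fluorescence (Ex 405/Em 525), then Nrf2 inhibition by BugLite luminescence after 15 min.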

The nature of experiment [8]: qHTS for Inhibitors of Cell Surface uPA Generation: Validation Assay (AID 493164).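 Also: RAW 264.7 macrophage cells exposed to compound for 18 h; 0% is about no effect.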 Particulars: mouse cells, plasminogen activation; series mostly up to 38.3 µM. Put shortly: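 ATP-Lite luminescence read-out: ATP remains high when uPA activity-dependent LF translocation into the cytoplasm is blocked. RAW 264.7 cells, 18 h compound exposure at 37 C; 7-point titration, 2.45 nM to 38.3 uM final.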

Experiment [9] deals with Galactokinase (Homo sapiens) (UniProt P51570). The experiment can be described thus: qHTS Validation Assay for Inhibitors of Human Galactokinase (GALK) (AID 493189). Also: 0% is about no effect. Particulars: purified human GALK enzyme activity, qHTS 7-point titration; series mostly up to 57.5 µM. Put shortly: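 GALK (5 nM) with 35 uM ATP and 100 uM galactose in HEPES pH8.0, MgCl2, NaCl, DTT, BSA; 1 h at room temperature. Residual ATP read by Kinase-Glo Plus luminescence after 10 min.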

Records with an inconclusive call do not appear. The source made the active and inactive calls. Unless noted, calls follow the shape of the dose curve; as a rule, active = well fitted curve in the direction sought with a large enough effect; inconclusive = small, poorly fitted or top-dose-only effect, or another doubt; inactive = no such curve, though single readings can be large; an effect the other way counts as inactive or inconclusive.

Sequence of ATP-dependent 6-phosphofructokinase (Trypanosoma brucei brucei) (O15648 whole entry, looked up): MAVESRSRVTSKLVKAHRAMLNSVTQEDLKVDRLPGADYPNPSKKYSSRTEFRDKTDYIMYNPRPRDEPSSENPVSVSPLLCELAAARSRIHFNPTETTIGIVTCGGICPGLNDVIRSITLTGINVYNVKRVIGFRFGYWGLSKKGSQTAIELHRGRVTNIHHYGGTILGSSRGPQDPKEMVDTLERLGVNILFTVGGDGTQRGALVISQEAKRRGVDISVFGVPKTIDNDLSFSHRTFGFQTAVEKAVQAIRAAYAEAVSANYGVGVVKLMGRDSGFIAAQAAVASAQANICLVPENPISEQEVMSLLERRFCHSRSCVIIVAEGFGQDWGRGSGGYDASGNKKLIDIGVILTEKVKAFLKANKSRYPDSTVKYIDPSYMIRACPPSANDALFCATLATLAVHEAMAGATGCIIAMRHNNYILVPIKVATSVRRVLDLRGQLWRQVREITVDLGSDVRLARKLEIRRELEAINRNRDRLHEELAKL
Sequence of ATPase family AAA domain-containing protein 5 (Homo sapiens) (Q96QE3 whole entry, looked up, the tested form may be a part): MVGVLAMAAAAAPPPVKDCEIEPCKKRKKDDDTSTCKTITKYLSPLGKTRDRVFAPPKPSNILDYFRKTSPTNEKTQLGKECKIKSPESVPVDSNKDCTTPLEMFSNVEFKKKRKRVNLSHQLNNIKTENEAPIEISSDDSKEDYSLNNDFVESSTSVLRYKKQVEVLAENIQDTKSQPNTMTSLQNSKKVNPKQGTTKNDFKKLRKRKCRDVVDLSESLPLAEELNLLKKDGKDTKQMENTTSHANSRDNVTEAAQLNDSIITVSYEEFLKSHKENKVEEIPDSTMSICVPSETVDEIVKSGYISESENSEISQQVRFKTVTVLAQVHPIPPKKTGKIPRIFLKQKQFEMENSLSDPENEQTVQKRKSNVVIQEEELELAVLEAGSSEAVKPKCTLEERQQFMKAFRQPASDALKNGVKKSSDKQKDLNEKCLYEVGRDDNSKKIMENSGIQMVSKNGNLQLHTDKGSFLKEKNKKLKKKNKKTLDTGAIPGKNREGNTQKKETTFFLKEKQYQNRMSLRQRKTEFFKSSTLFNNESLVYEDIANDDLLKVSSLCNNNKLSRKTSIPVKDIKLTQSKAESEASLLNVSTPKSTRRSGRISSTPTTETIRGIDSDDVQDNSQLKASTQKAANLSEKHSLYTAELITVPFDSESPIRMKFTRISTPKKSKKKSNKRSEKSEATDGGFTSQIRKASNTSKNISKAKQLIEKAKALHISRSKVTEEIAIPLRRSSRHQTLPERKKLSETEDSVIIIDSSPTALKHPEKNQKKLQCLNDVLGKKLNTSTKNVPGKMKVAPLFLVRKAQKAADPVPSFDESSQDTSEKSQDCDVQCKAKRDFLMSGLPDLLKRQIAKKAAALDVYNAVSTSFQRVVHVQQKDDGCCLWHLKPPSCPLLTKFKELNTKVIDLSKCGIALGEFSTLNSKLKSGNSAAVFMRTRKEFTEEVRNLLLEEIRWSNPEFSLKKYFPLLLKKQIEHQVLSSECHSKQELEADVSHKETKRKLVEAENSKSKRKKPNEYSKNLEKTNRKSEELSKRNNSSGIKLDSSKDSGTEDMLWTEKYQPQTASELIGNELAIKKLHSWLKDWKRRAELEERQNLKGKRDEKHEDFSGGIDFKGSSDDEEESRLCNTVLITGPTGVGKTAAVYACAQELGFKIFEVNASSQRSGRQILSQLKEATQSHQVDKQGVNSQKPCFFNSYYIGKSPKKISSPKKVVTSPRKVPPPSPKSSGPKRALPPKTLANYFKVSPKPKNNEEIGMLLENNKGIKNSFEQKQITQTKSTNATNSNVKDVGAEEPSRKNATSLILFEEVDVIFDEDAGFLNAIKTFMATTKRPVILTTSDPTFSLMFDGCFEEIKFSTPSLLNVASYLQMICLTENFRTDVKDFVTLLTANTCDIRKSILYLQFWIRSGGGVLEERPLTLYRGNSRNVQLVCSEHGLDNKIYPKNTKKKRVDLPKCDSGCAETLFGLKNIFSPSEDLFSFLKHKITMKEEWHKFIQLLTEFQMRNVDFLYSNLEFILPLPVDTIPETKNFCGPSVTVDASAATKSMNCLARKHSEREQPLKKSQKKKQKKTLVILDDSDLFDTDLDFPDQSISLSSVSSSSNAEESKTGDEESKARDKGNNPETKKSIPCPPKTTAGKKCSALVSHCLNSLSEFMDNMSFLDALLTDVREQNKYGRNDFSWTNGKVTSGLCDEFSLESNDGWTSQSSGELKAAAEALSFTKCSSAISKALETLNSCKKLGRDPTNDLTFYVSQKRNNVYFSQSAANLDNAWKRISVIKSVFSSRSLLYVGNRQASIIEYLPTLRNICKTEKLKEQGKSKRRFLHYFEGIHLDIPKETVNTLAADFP
Sequence of D(1A) dopamine receptor (Homo sapiens) (P21728 whole entry, looked up): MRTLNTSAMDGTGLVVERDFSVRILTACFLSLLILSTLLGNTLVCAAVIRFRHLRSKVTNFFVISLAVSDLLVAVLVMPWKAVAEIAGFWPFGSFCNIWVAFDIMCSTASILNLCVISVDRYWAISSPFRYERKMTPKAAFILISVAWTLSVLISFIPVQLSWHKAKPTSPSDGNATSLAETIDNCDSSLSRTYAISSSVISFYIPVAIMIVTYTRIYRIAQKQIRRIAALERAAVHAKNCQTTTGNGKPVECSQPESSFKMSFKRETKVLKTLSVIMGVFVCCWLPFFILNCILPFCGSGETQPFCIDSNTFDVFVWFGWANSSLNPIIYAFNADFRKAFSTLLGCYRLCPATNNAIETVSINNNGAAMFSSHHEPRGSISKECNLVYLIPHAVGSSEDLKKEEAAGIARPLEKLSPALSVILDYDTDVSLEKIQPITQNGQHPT
Sequence of Galactokinase (Homo sapiens) (P51570 whole entry, looked up): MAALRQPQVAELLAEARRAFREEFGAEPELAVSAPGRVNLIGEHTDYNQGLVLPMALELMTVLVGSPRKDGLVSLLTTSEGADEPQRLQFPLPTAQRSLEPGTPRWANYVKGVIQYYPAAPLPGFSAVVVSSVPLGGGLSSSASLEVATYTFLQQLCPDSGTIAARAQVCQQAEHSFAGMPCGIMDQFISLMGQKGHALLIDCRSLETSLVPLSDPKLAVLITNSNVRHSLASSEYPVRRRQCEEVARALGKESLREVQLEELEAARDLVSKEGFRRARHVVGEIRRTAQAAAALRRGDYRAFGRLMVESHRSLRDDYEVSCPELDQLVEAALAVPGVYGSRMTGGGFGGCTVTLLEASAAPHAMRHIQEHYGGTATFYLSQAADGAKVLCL
Sequence of Thyrotropin-releasing hormone receptor (Homo sapiens) (P34981 whole entry, looked up): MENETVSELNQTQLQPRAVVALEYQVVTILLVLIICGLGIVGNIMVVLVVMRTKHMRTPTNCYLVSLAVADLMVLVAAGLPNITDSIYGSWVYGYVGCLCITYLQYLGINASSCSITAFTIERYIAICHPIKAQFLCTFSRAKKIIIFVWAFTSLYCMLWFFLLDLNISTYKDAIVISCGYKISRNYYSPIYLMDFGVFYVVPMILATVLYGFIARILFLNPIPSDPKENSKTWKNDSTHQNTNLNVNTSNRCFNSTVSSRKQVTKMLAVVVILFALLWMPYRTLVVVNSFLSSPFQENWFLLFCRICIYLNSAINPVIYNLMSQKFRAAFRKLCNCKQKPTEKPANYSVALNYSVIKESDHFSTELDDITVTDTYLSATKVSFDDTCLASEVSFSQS

Turning to `Cc1sc2ccccc2c1CC1=NCCN1`, the Potency entry in [1], in experiment [3], in experiment [4], in experiment [5] and in experiment [7] was “inactive” each time. Also, the Potency in [2] was 10 µM (active). In addition, the activation in [6] was 1.12% (inactive). Also, the viability change in experiment [7] was -0.892%. The call in [8] and in experiment [9] was inactive.

As to `NC(CCCCCP(=O)(O)O)C(=O)O` (stereo unspecified), the Potency entry in experiment [1], in experiment [2], in experiment [4] and in experiment [7] was “inactive” throughout. In addition, in experiment [6], the activation was 0.312% (inactive). Moreover, in experiment [7], the viability change is 13.6%. For the same compound, the compound was called inactive in [8] and in [9].

In the case of `CCCN(CCC)CCc1ccc(O)c(O)c1`, the Potency result in experiment [1], in experiment [4], in [5] and in [7] was “inactive” each time. Besides, the Potency in experiment [2] was 1.78 µM (active). The activation in experiment [6] was -3.94% (inactive). For the same compound, the viability change in [7] is -6.78%. For the same compound, the compound was classed as inactive in experiment [8] and in [9].

Take `Oc1ccc2c3c1O[C@H]1c4[nH]c5ccccc5c4C[C@@]4(O)C(C2)N(CC2CC2)CCC314` (stereo partly specified): the Potency entry in experiment [1], in [2], in [4], in experiment [5] and in [7] was “inactive” each time. Further, in experiment [6], the activation was 1.69% (inactive). Besides, the viability change in [7] was -8.87%. The compound was called inactive in [8] and in [9].

Regarding `O=c1c2ccccc2[se]n1-c1ccccc1`, the Potency result in [1], in [2], in experiment [4] and in experiment [7] was “inactive” each time. Besides, in [3], the Potency was 11.2 µM (active). Also, the activation in experiment [6] was 3.06% (inactive). Moreover, the viability change in experiment [7] is 3.13%. In addition, the compound was classed as inactive in experiment [8] and in experiment [9].

For the compound `CN(N=O)c1cc(O)ccc1O`, the Potency result in [1], in experiment [2], in [4] and in experiment [5] was “inactive” throughout. For the same compound, the activation in [6] is -2.69% (inactive). The compound was called inactive in [8] and in experiment [9].

Consider `CCOC(=O)c1ncn2c1[C@@H]1CCCN1C(=O)c1cc(OC)ccc1-2`, for which the Potency entry in experiment [1], in experiment [2], in experiment [4], in experiment [5] and in experiment [7] was “inactive” in each case. For the same compound, the activation in experiment [6] was -0.25% (inactive). Further, the viability change in [7] is -9.51%. The compound was classed as inactive in experiment [8] and in experiment [9].

Consider `O=C1C=CC(=O)C=C1`, for which the Potency result in experiment [1], in experiment [2], in experiment [4] and in experiment [7] was “inactive” throughout. Also, the activation in [6] was 0.5% (inactive). In addition, in experiment [7], the viability change is -5.52%.

As to `C[N+]1(C)CCc2cc3c(cc2[C@H]1[C@@H]1OC(=O)c2c1ccc1c2OCO1)OCO3`, the Potency result in experiment [1], in experiment [2], in experiment [4], in experiment [5] and in experiment [7] was “inactive” in each case. The viability change in experiment [7] was -0.563%. Also, the outcome in experiment [8] was inactive.

Regarding `N[C@@H](CCl)C(=O)O`, the Potency entry in experiment [1], in experiment [2], in [4], in experiment [5] and in [7] was “inactive” in each case. For the same compound, in experiment [6], the activation is 1.31% (inactive). The viability change in experiment [7] came to 4.83%. Moreover, the result in experiment [8] and in experiment [9] was inactive.

In the case of `CN(C(=O)Cc1ccc(Cl)c(Cl)c1)C(CN1CCCC1)c1cccc(OCC(=O)O)c1` (stereo unspecified), the Potency entry in experiment [1], in experiment [2], in experiment [4], in experiment [5] and in experiment [7] was “inactive” each time. In addition, in [6], the activation was 0.25% (inactive). In addition, the viability change in experiment [7] is -6.12%. In addition, the call in experiment [8] and in [9] was inactive.

In the case of `C#CCN[C@H](C)Cc1ccccc1`, the Potency result in [1], in experiment [2], in [4], in experiment [5] and in experiment [7] was “inactive” throughout. In addition, the activation in experiment [6] is 1.31% (inactive). The viability change in [7] was 0.263%. The result in experiment [8] and in experiment [9] was inactive.

For `O=C1CC[C@@]2(O)C3Cc4ccc(O)c5c4C2(CCN3CC2CC2)[C@H]1O5` (stereo partly specified), the Potency entry in [1], in experiment [2], in [3], in [4] and in [7] was “inactive” in each case. Further, in [6], the activation is 1.31% (inactive). The viability change in [7] is -12.7%. The compound was classed as inactive in experiment [8] and in experiment [9].

With `CN1CCc2cc(O)cc3c2[C@H]1Cc1ccc(O)c(O)c1-3`, the Potency entry in [1], in experiment [4] and in [7] was “inactive” each time. Moreover, the figures for the Potency in [2] and in [5] were 3.16 µM (active) and 20.6 µM (active), respectively. The viability change in experiment [7] is -1.2%. Moreover, the result in experiment [8] was inactive.

On to `CN1CCc2cccc(Cl)c2CC1`, for which the Potency result in experiment [1], in [4], in experiment [5] and in experiment [7] was “inactive” in each case. For the same compound, in [2], the Potency is 2.51 µM (active). Also, the activation in [6] was 1.31% (inactive). Also, the viability change in experiment [7] worked out at 2.9%. Besides, the compound was classed as inactive in experiment [8] and in experiment [9].

With `C[N+](C)(C)CCOC(=O)CBr`, the Potency result in [1], in experiment [2], in experiment [4], in experiment [5] and in [7] was “inactive” each time. Also, the activation in [6] is 1.06% (inactive). Besides, in experiment [7], the viability change is -12.9%. The compound was called inactive in experiment [8] and in experiment [9].

With `C[C@H](N)CN1CCc2ccc(Br)cc21`, the Potency result in [1], in [2], in experiment [4], in experiment [5] and in experiment [7] was “inactive” each time. Further, the activation in [6] was 0.625% (inactive). Besides, the viability change in experiment [7] is -2.43%. Also, the outcome in [8] and in [9] was inactive.

For the compound `N[C@@H](Cn1ccc(=O)[nH]c1=O)C(=O)O`, the Potency result in [1], in experiment [2], in experiment [4], in [5] and in experiment [7] was “inactive” throughout. In addition, in experiment [7], the viability change was found to be 2.76%. Further, the call in experiment [8] was inactive.

For the compound `c1ccc2cc(CC3=NCCN3)ccc2c1`, the Potency result in experiment [1], in [2], in [3], in experiment [4], in experiment [5] and in experiment [7] was “inactive” each time. In addition, the viability change in experiment [7] was -5.88%. The compound was called inactive in experiment [8] and in experiment [9].

As to `Clc1cc(I)cc(Cl)c1NC1=NCCN1`, the Potency result in [1], in experiment [2], in [4], in [5] and in experiment [7] was “inactive” throughout. Also, the activation in experiment [6] was 1.69% (inactive). In addition, the viability change in [7] turned out to be 9.07%. Moreover, the outcome in experiment [8] and in experiment [9] was inactive.

Consider `COc1ccc2[nH]cc(CCN)c2c1`, for which the Potency entry in experiment [1], in [2], in [4], in experiment [5] and in experiment [7] was “inactive” throughout. Besides, the activation in [6] was -2.62% (inactive). For the same compound, in [7], the viability change is 0.303%. Besides, the result in experiment [8] and in [9] was inactive.

With `NCCCP(=O)(O)O`, the Potency result in experiment [1], in experiment [2], in [4], in experiment [5] and in [7] was “inactive” each time. In addition, the activation in [6] was 0.562% (inactive). Besides, the viability change in [7] is 0.331%. The compound was classed as inactive in [8] and in experiment [9].

Regarding `C=CCN1CC[C@]23c4c5ccc(O)c4O[C@H]2/C(=N/NC(=O)c2ccccc2)CC[C@@]3(O)[C@H]1C5`, the Potency result in experiment [1], in experiment [2], in experiment [4], in [5] and in experiment [7] was “inactive” each time. Also, the activation in experiment [6] is 1.44% (inactive). Moreover, in [7], the viability change turned out to be 7.77%. In addition, the compound was called inactive in [8] and in experiment [9].

The values above are taken from PubChem BioAssay (NCATS).
